High-throughput results: PubChem BioAssay, National Center for Advancing Translational Sciences (NCATS)
Cruzain noTriton: cruzain (T. cruzi) inhibition without detergent. P25779. purified cruzain, Z-FR-AMC fluorescence, no detergent. Potency, µM, inactives show max response, negative = inhibition, usual class: inhibitors. 2.3% of 200,000 active. AID 1476; active means well fitted curve in the direction sought with a large enough effect; inconclusive means small, poorly fitted or top-dose-only effect, or another doubt; inactive means no such curve, though single readings can be large; an effect the other way counts as inactive or inconclusive;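 further: potency means the concentration at half of the fitted maximal effect; plate controls were enzyme without inhibitor for no effect and buffer without enzyme for full effect; nearly all actives have a fitted effect of over 40% in size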
Target sequence (P25779 123-467 limits assumed): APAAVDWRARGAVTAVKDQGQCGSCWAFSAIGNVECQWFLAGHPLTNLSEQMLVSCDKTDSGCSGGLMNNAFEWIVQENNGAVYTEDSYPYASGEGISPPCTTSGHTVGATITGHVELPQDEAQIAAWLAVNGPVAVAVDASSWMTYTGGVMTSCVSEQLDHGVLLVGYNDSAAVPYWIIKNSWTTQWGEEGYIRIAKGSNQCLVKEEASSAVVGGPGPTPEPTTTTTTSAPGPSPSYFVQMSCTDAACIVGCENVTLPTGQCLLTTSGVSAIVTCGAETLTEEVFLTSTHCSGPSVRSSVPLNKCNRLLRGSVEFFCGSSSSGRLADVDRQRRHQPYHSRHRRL
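Purified cruzain at 1.5 nM, pre-incubated 15 min with compound at room temperature in 100 mM sodium acetate pH 5.5, 5 mM DTT, 0.00005% Triton X-100. Reaction started with 2 uM Z-FR-AMC; AMC fluorescence increase over 60 s gives rate.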
NS1 function inh: influenza NS1 inhibition | 0.4% of 270,000 active | Potency, µM (series often up to 46.1 µM), for inactives: at the top dose activity, positive = more growth; further: potency means the concentration at half of the fitted maximal effect; actives are rising curves; nearly all actives have a fitted effect of over 50% in size
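Growth recovery, yeast-based: influenza A NS1 expressed in S. cerevisiae causes slow growth, and suppressors are detected by OD600. The parent strain without NS1 is used as positive control.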
Cruzain Triton: blocks cruzain activity in presence of Triton detergent | P25779 | Potency, µM, for the others: max response, negative = inhibition, usual class: inhibitors | purified cruzain, Z-FR-AMC fluorescence, 0.01% Triton | 0.43% of 200,000 active; active means well fitted curve in the direction sought with a large enough effect; inconclusive means small, poorly fitted or top-dose-only effect, or another doubt; inactive means no such curve, though single readings can be large; an effect the other way counts as inactive or inconclusive;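 further: potency means the concentration at half of the fitted maximal effect; plate controls were neutral wells for no effect and buffer without enzyme for full effect; nearly all actives have a fitted effect of over 40% in size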
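Read-out: AMC fluorescence (360 nm excitation, 450 nm emission), four reads over 2 min, first-to-third difference used. Conditions: cruzain 1.5 nM, Z-FR-AMC 2 uM, pH 5.5 acetate, 5 mM DTT, 0.01% Triton X-100.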
Flu NS1 inh: validation of influenza NS1 protein function inhibitors; shares compounds with NS1 function inh; influenza NS1 function cell assay, 15-point titration; activity change, negative = inhibition, % at 32.9 µM; 1,400 tested, under 10 active; further: 0% is about no effect
PR8 titer: influenza virus titer reduction, NS1 project. shares compounds with NS1 function inh. MDCK infected influenza A/PR/8/34, virus titer TCID50; active compounds read low. virus titer (log TCID50), log10 TCID50 at 5 µM. 30% of 95 active; call rule not given here
Active calls of the source: *; ? = inconclusive; . = not tested or not shown. This excerpt belongs to a sample that is enriched for hits. Unless noted, the call rests on the fitted dose curve.

SMILES | Cruzain noTriton | NS1 function inh | Cruzain Triton | Flu NS1 inh | others
O=[N+]([O-])c1cccc(-c2ccc(/C=N/NC(=S)Nc3cccc(F)c3)o2)c1 | . | 7% | . | .
O=C(N/N=C/c1cccc(O)c1)c1ccc(COc2ccccc2Br)cc1 | 18% | ? | 2% | ?
Oc1ccc(Nc2nc(-c3ccc(O)cc3)cs2)cc1 | -29% | 2.8µM* | -6% | 10
COc1ccc(C2CC(c3cccs3)=NN2S(C)(=O)=O)cc1OC (configuration not stated) | . | 5% | . | .
CCCCn1c(SCC(=O)N2c3ccccc3Sc3ccccc32)nc2c1c(=O)n(C)c(=O)n2C | 15% | 11µM* | -4% | 4
COC(=O)c1cc2sc(C)cc2n1Cc1ccc(Br)cc1F | ? | . | -6% | .
COc1cccc(NC(=O)CSc2nc3c([nH]c4ccccc43)c(=O)n2-c2ccccc2)c1 | ? | . | -6% | .
CC1CC(C)CN(CCCNC(=O)c2ccc3c(c2)ncn3C2CCCC2)C1 (configuration not stated) | . | ? | . | -38
Cc1noc(C)c1CSc1nc2sc(C)c(C)c2c(=O)n1-c1ccccc1 | -13% | -14% | -1% | .
CCCCOC(=O)c1ccc(NC(=O)CSc2nc3c(c(=O)[nH]2)CCCC3)cc1 | -7% | . | -9% | .
O=C(CC(c1cccs1)N1Cc2ccccc2C1=O)Nc1ccc(F)cc1 (configuration not stated) | -2% | . | 0% | .
COc1cc2c(cc1NC(=O)Nc1ccccc1)oc1ccccc12 | ? | -63% | 7% | .
CCc1ccc(N2C(=O)NC(=O)/C(=C\C=C\c3ccco3)C2=O)cc1 | . | 11µM* | . | 11
CNC(=S)N1N=C(c2ccc(Br)cc2)CC1c1ccc(OC)cc1 (configuration not stated) | ? | 22µM* | -5% | -32
O=C(COc1ccc2ccccc2c1)NNC(=O)Cc1ccccc1 | -2% | 8% | -4% | .
C#CCSc1nc(-c2ccccc2)cc(-c2ccccc2)c1C#N | -28% | . | -6% | .
Cc1cccc(C(=O)N2c3ncnn3C3(CCCCC3)[C@@H]3CCCC[C@@H]32)c1 | -2% | . | -1% | .
O=C(Cn1cnc2onc(-c3ccc(F)cc3)c2c1=O)Nc1cccc(C(F)(F)F)c1 | -21% | . | -1% | .
O=C(Nc1ccc(F)cc1)C(c1ccccc1)N1CCN(S(=O)(=O)c2ccc3ccccc3c2)CC1 (configuration not stated) | ? | ? | -2% | .
COC(=O)c1ccc(CSc2nnc(NCc3ccccc3)s2)o1 | -7% | 14µM* | 2% | ?
Cc1cc(C)c(NC(=O)CSc2nc3c([nH]c4ccccc43)c(=O)n2C)c(C)c1 | 5% | . | 1% | .
Cc1cc(S(=O)(=O)NCc2ccccc2)ccc1OCC(=O)NCc1ccccn1 | . | 0% | . | .
CN(C)C(=O)c1ccc(-c2ccc3ncnc(NC4CCNCC4)c3c2)cc1 | -5% | . | 4% | .
O=C(N/N=C\c1c(O)ccc2ccccc12)c1ccc(Cn2cccn2)o1 | 3% | ? | -3% | -5
COc1ccc(NS(=O)(=O)c2ccc(OC)c(NC(=O)CCC3CCCC3)c2)cc1 | 0% | ? | -5% | 7
SMILES | Cruzain noTriton | NS1 function inh | Cruzain Triton | Flu NS1 inh | others
CC(C)C[C@H]1C(=O)N2CCCC2[C@]2(O)O[C@](NC(=O)[C@@H]3C=C4c5cccc6[nH]c(Br)c(c56)C[C@H]4N(C)C3)(C(C)C)C(=O)N12 (some centres not stated) | 15% | 5.6µM* | -1% | ?
CC(=O)N[C@H](Cc1ccc(O)cc1)C(=O)O | -1% | 4% | 9% | .
Cc1cc(C(C)(C)C)c(OCCCN2CCOCC2)c(C(C)(C)C)c1 | 5% | -16% | 2% | .
CCOc1ccc(-c2nonc2NC(=O)COc2ccccc2)cc1 | -9% | . | -5% | .
C=C(C(=O)O)[C@@H]1CC[C@@]2(C)CCC[C@](C)(O)[C@@H]2C1 | -7% | . | 0% | .
CCC(CC)c1nnc(NC(=O)c2ccc(N3CCCCC3)c([N+](=O)[O-])c2)s1 | 0% | 17% | -5% | .
Fc1ccc(-n2ncc3c(N4CCN(c5ccccc5F)CC4)ncnc32)cc1 | 4% | . | 10% | .
Cc1ccc(S(=O)(=O)N2CCCCC2)cc1C(=O)N(C)CC(=O)Nc1ccc(Cl)c(C(F)(F)F)c1 | . | 10µM* | . | -14
COCCN1CCn2c(nc3cc(NC(=O)c4ccc(OC)cc4)ccc32)C1 | -9% | 13µM* | -9% | 13 | PR8 titer=8.3
CCC(=O)/C=C/C1C(C)=CCCC1(C)C (configuration not stated) | -1% | . | 1% | .
COc1ccccc1N1C(=O)[C@@H]2[C@H](C1=O)[C@H](C(=O)c1ccc(OC(C)=O)cc1)N1N=CC=C[C@@H]21 | . | 15% | . | .
COc1ccc2[nH]c3c(c2c1)CCNC3 | 12% | 18µM* | 5% | 13
Cc1ccc2cc(CN(CCN3CCOCC3)Cc3nnnn3Cc3ccco3)c(=O)[nH]c2c1C | 8% | 0% | -5% | .
Cc1cc(NC(=O)c2ccc(Cl)c(Cl)c2)ccc1-c1cc2ccccc2oc1=O | 17% | . | 2% | .
Cc1ccccc1OCCn1c(CCNC(=O)C(C)(C)C)nc2ccccc21 | ? | . | -3% | .
Cc1ccc(C)c(CN2C(=O)c3ccccc3S(=O)(=O)c3ccc(C(=O)N4CCN(C)CC4)cc32)c1 | 1% | 11% | 1% | .
O=C(O)CSc1nnc2c3ccccc3c3ccccc3c2n1 | -6% | -6% | -3% | .
CCC(=O)N1CCc2cc(Br)cc(S(=O)(=O)CCC(=O)N3CCN(c4cccc(C(F)(F)F)c4)CC3)c21 | -3% | . | 0% | .
Nc1nc(-c2ccccc2)cs1 | 4% | -7% | -1% | .
O=C(Nc1ccc(S(=O)(=O)Nc2nccs2)cc1)c1cc(-c2ccccc2)nc2ccccc12 | 1% | 11µM* | -9% | 1
O=C(COCc1cc(-c2ccc(F)cc2)on1)Nc1cccc(C(F)(F)F)c1 | 7% | . | -7% | .
CCCCCCCN1C/C=C\C(c2ccc(OC)cc2)N(Cc2ccc(F)cc2)C(=O)[C@H]1Cc1ccccc1 (some centres not stated) | . | ? | . | -27
CCCn1c(-c2ccc(F)cc2)nc2c(NCCCN3CCOCC3)nc(C)nc21 | -4% | . | 7% | .
Cc1cccc(NC(=O)c2cc3c(=O)n(Cc4ccco4)ccc3nc2C)c1 | ? | . | -6% | .
Cc1cc(C)cc(-n2c(C)nc3cc(C(=O)O)ccc32)c1 | -3% | . | -1% | .
N#CC(=NCCO)C1=C(O)c2ccccc2C1=O | -2% | -8% | 2% | .
COc1ccc(-c2nc(NC(=O)C3CC(=O)N(c4ccc5c(c4)OCCO5)C3)sc2C)cc1 (configuration not stated) | 2% | 11µM* | -5% | 7
